Molecules are shown by their SMILES. Records with an inconclusive call do not appear. A number with no mark means an inactive call. The source made the active and inactive calls. Calls come from the whole dose curve; as a rule, active = well fitted cell-killing curve with a large enough effect; inconclusive = small, poorly fitted or top-dose-only effect, or effect the other way; inactive = no such curve, though single readings can be large or run the other way.
% is set by controls: 0 for no effect and ±100 for the full control effect; potency is the fitted concentration of half-maximal effect.

In this assay the test system is CAOV3. The assay can be described thus: Confirmatory qHTS for gynecologic anti-cancer compounds from libraries of approved drugs and bioactive compounds. Note: nearly all actives have a fitted effect of over 55% in size. The following applies: gynecologic cancer cell panel viability, ATPlite luminescence, 48 h; series mostly up to 57.6 µM; activity change, negative = viability loss: at the top concentration. The procedure, abridged:
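IC50 values derive from an ATPlite ATP-content luminescence assay following 48 h treatment at 37 C. Each compound ran as an 11-concentration, threefold series (57.5 uM to 0.977 nM); HEK 293T served as control line for selectivity index.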
For orientation: qHTS replaces the single test concentration by a dilution series.
Consider `CC(C)C[C@H](NC(=O)[C@@H](NC(=O)c1cccc(-c2ccccc2)n1)[C@@H](C)O)B(O)O`, for which the Potency was 0.172 µM (active).

For the compound `COc1cc(F)c(F)c(Nc2ccc(I)cc2F)c1NS(=O)(=O)C1(CC(O)CO)CC1` (stereo not drawn), the “activity change, negative = viability loss” value is -6.27%.

As to `Cn1cc(-c2ccc3ncc(Cc4ccc5ncccc5c4)n3n2)cn1`, the “activity change, negative = viability loss” value was -0.803%.

For `NC(=O)c1cnc(-c2ccc(C3(N)CCC3)cc2)c(-c2ccccc2)c1`, the Potency was 30.6 µM (active).

`NC1(c2ccc(-c3nc4ccn5c(=O)[nH]nc5c4cc3-c3ccccc3)cc2)CCC1`: the “activity change, negative = viability loss” value was 4.9%.

In the case of `CS(=O)(=O)c1ccc(-c2cnc(N)c(C(=O)Nc3ccccc3)n2)cc1`, the “activity change, negative = viability loss” value was -10.9%.

For the compound `COc1ccc(OC)c(-c2nnc3ccc(-c4ccc(OC)c(O[C@@H]5CCOC5)c4)nn23)c1`, the Potency was 8.63 µM (active).

Turning to `CCOc1cc2ncc(C#N)c(Nc3ccc(F)c(Cl)c3)c2cc1NC(=O)/C=C/CN(C)C`, the Potency is 19.3 µM (active).

On to `CCCCN(CCCC)C(=O)CN1C[C@H](c2ccc3c(c2)OCO3)[C@@H](C(=O)O)[C@@H]1c1ccc(OC)cc1`, for which the “activity change, negative = viability loss” value was -12.5%.

With `O=C1c2c(O)ccc(O)c2C(=O)c2c(NCCNCCO)ccc(NCCNCCO)c21`, the Potency is 3.85 µM (active).

As to `CCN(CC)CCOc1ccc(/C(=C(\Cl)c2ccccc2)c2ccccc2)cc1`, the Potency is 100 µM (active).

On to `Cc1cc(CN2CCN(c3c(Br)cnc4nc(-c5ccc(N6CCN(C)CC6)cc5)[nH]c34)CC2)no1`, for which the Potency was 13.7 µM (active).

`CCN(CC)CCNC(=O)c1c(C)[nH]c(/C=C2\C(=O)Nc3ccc(F)cc32)c1C`: the Potency is 15.8 µM (active).

As for `CN(C)/N=N/c1nc[nH]c1C(N)=O`, the “activity change, negative = viability loss” value is 11%.

Consider `Nc1ccccc1NC(=O)c1ccc(CNc2nccc(-c3cccnc3)n2)cc1`, for which the Potency is 2.73 µM (active).

For `CC(Oc1ccc2[nH]nc(/C=C/c3cnn(CCO)c3)c2c1)c1c(Cl)cncc1Cl` (stereo not drawn), the Potency was 2.73 µM (active).

As for `Nc1ccc(-c2ccc3ncc4ccc(=O)n(-c5cccc(C(F)(F)F)c5)c4c3c2)cn1`, the Potency was 3.43 µM (active).

With `Fc1cc(-c2cccc3ncc(-c4cnn(C5CCNCC5)c4)nc23)cc(F)c1CN1CCOCC1`, the Potency is 27.3 µM (active).

In the case of `COc1cc2c(c(OC)c1OC)-c1ccc(OC)c(=O)cc1[C@@H](NC(C)=O)CC2`, the “activity change, negative = viability loss” value was 0.285% [at 486 µM].

Turning to `NC(=O)Nc1cc(-c2cccc(F)c2)sc1C(=O)NC1CCCNC1` (stereo not drawn), the Potency is 1.22 µM (active).

Take `Cc1ccc(C(=O)Nc2cccc(C(F)(F)F)c2)cc1-c1ccc2nc(NCCN3CCOCC3)ncc2c1`: the Potency is 24.3 µM (active).

Consider `C[C@]12CCC(=O)C=C1CC[C@@H]1[C@@H]2[C@@H](O)C[C@@]2(C)[C@H]1CC[C@]2(O)C(=O)CO`, for which the “activity change, negative = viability loss” value was -8.12%.

Turning to `CC(C)n1nc(-c2cc3cc(O)ccc3[nH]2)c2c(N)ncnc21`, the Potency is 19.3 µM (active).

In the case of `Cc1ccc(C(=O)Nc2ccc(CN3CCN(C)CC3)c(C(F)(F)F)c2)cc1C#Cc1cnc2cccnn12`, the Potency is 19.3 µM (active).

In the case of `Cc1csc(NC(=O)c2sc3nc4c(c(C(F)(F)F)c3c2N)CCC4)n1`, the Potency is 1.72 µM (active).

For `Cc1cc(C(=O)N2CCN(c3cccc(Cl)c3)CC2)n(-c2ccccc2)n1`, the “activity change, negative = viability loss” value was 9.33%.

Turning to `Cc1nc(Nc2n[nH]c3c2CN(C(=O)NC(CN(C)C)c2ccccc2)C3(C)C)c2sccc2n1` (stereo not drawn), the Potency was 0.306 µM (active).

Regarding `CC(=O)c1cnc2ccc(-c3cc(Cl)c(O)c(Cl)c3)nc2c1NC1CCC(CN(C)C)CC1` (stereo not drawn), the Potency was 0.157 µM (active).

`CNC1CCC(N(Cc2cccc(-c3ccncc3)c2)C(=O)c2sc3ccccc3c2Cl)CC1` (stereo not drawn): the Potency is 27.3 µM (active).

Consider `CCN1C[C@H](C)n2c(c(O)c3c(=O)n(Cc4ccc(F)c(Cl)c4)nc(C(=O)NC)c32)C1=O`, for which the “activity change, negative = viability loss” value is 18.8%.

Regarding `NCCOc1cc(C(=O)Nc2cc(OCCN)c3ccccc3n2)nc(C(=O)Nc2cc(OCCN)c3ccccc3n2)c1`, the “activity change, negative = viability loss” value is -15.8%.

For `CCn1c(-c2nonc2N)nc2c(C#CC(C)(C)O)ncc(OCC3CCCNC3)c21` (stereo not drawn), the Potency is 24.3 µM (active).

In the case of `Cc1cc(Nc2cc(N3CCN(C)CC3)nc(Sc3ccc(NC(=O)C4CC4)cc3)n2)n[nH]1`, the “activity change, negative = viability loss” value is 5.82%.
